Out of some 38,000 compounds screened, about 1,200 (3.2%) showed an effect of 50% or more. The median lay at about -58%. The entries come from a sample that favours strong results as a whole.
These molecules were tested on Plasmodium falciparum (assay: Calibr Malaria Delayed Death Assay SOP). Details: concentration 4.99e-06 (unit not given; other assays of the set use mol/L).
Type: functional, organism-based
Design: scale not given: in the data most compounds retested in dose-response had high values

Row | SMILES | Percent Effect [%]
1 | CC1CCCN(Cc2ccc(CNC(=O)NCc3ccon3)cc2)C1 (configuration not stated) | -178.1
2 | O=C(c1ccsc1)N1CCC2(CC1)CCN(S(=O)(=O)C1CC1)CC2 | 5.88
3 | Cc1nn2c(-c3cnn(C)c3)nnc2s1 | -96.58
4 | CC[C@H]1CN2CC[C@H]1C[C@@H]2CNC(=O)Nc1cc(OC)cc(OC)c1 | 63.7
5 | CCN1CC2(CC1=O)CN(Cc1ccoc1)CCN(C(=O)C(C)C)C2 (configuration not stated) | -77.86
6 | CCn1ncc2c1C(COC)CN(Cc1cnn(C)c1)C2 (configuration not stated) | -1.77
7 | O=C(C[C@@H]1COC[C@H]2CN(Cc3ccccc3)C[C@@H]12)N1CCCC1.O=C(O)C(F)(F)F | -13.07
8 | Cc1cc(N2CCOCC2)ccc1NC(C)c1nc(C(C)C)no1 (configuration not stated) | -4.816
9 | Clc1snnc1CN1CCCCC1Cn1cccn1 (configuration not stated) | -105.5
10 | COc1ccc2c(c1)NC(=O)C2OC(=O)Cc1ccccc1C (configuration not stated) | 10.16
11 | Cc1cccc(CNCC2COC3(CCCC3)O2)c1C (configuration not stated) | -41.87
12 | CN(C)CC(C)(C)CN1CCC(c2ccnc(-c3cccc(O)c3)c2)C1 (configuration not stated) | 69.12
13 | CC(O)(CNC(=O)c1cccnc1-n1cccn1)c1ccco1 (configuration not stated) | -10.35
14 | CCC(NC(N)=O)c1ccccc1OCC(=O)N1CCCC1 (configuration not stated) | -42
15 | COC1CN(C(=O)Cc2cccs2)CCC(=O)N(C)c2ccccc21 (configuration not stated) | -19.51
16 | O=C(NC1CCN(c2cccc(C(F)(F)F)n2)CC1)C1CC1 | -20.01
17 | Cl.Cn1nc(C2CCCN(Cc3ccccc3)C2)c2nccnc21 (configuration not stated) | -32.54
18 | COCCSCC(=O)NCc1ccc(N(C)C)cc1 | -84.72
19 | CN1CCCN(C(=O)NCCNc2cnccn2)CC1 | -4.347
20 | Cc1cc(-n2cccn2)ccc1CN1C[C@@H](CN(C)C)[C@@H](CO)C1 | 52.18
21 | CC(c1cccnc1)N(C)S(C)(=O)=O (configuration not stated) | -49.62
22 | NC(=O)c1nc(-c2cccc(Cl)c2)oc1N | -143.3
23 | Cc1nc(CNCC(C)c2nc3ccccc3o2)cs1 (configuration not stated) | -114.5
24 | CC(O)CN1CCN(C(=O)CCOC(C)C)CC1 (configuration not stated) | -34.58
25 | CO[C@@H]1CCN(Cc2ccccn2)[C@@H]2CN(Cc3ccco3)C[C@@H]21.O=C(O)C(F)(F)F.O=C(O)C(F)(F)F.O=C(O)C(F)(F)F | 81.61
26 | O=C(NCCc1ccncc1)c1ccc(S(=O)(=O)NC2CCC2)cc1 | -25

Row | SMILES | Percent Effect [%]
27 | CC(O)CN1CCC(CNCc2cccc(Cl)c2)CC1 (configuration not stated) | 87.41
28 | O=C1CC(c2ccncc2)c2c(sc3c2CCCC3)N1 (configuration not stated) | 55.71
29 | Cc1ccc(CNCc2nccn2C)c(OCC2CC2)c1 | -19.72
30 | Cc1cc2nc(CN(C)c3ccc(Cl)cc3)cc(=O)n2o1 | -90.64
31 | O=C(O)C(F)(F)F.c1ccc(NC[C@@H]2CCC[C@@H]3CN(Cc4nccs4)C[C@@H]32)nc1 | 55.03
32 | CCS(=O)(=O)N1CCC2(CC1)c1ncc(-c3cccnc3)n1CCN2C | -142.7
33 | COCCNC(=O)c1nc(-c2ccc3cc[nH]c3c2)no1 | -158.8
34 | O=C(NCCC(=O)N1CCCC1)c1cccnc1 | -130.5
35 | Cc1cc(CN2CCC(CNS(=O)(=O)c3ccc(C)s3)CC2)c(C)o1 | 87.35
36 | O=C(C1CCOCC1)N1CCC2(CCN(Cc3nccs3)CC2)CC1.O=C(O)C(F)(F)F | -69.08
37 | CCCn1nnc(NCc2ccc(-c3ccc(Br)cc3)o2)n1 | -170.9
38 | Cc1nnc(NCC2(c3ccccc3)CCOCC2)c(C#N)c1C | 3.02
39 | Cc1n[nH]cc1CNCC1(c2ccc3c(c2)OCO3)CCOCC1.Cl | -41.06
40 | CC(NC(=O)N1CCC1)c1ccc(S(N)(=O)=O)cc1 (configuration not stated) | -105.8
41 | CCOc1cccc(COC(=O)c2cc(C)on2)n1 | -20.94
42 | Cc1cccc2nc(CNCc3cccc4c3OCCCO4)cn12 | 46.47
43 | Fc1cnc(N2CCCC3(CCN(Cc4cccs4)C3)C2)nc1.O=C(O)C(F)(F)F.O=C(O)C(F)(F)F (configuration not stated) | 67.75
44 | Cc1ncc(CNCCO)c2cc(C(=O)c3ccc(Br)cc3)oc12.Cl | 88.87
45 | Cn1cc(CN2CCCC3(COCCN(Cc4c[nH]nn4)C3)C2)cn1.O=C(O)C(F)(F)F.O=C(O)C(F)(F)F (configuration not stated) | -58.09
46 | Cn1cc(CNC(=O)C2CCCN(Cc3cccc(F)c3)C2)cn1 (configuration not stated) | -63.48
47 | CCOC1COC2(CCN(Cc3cccc(C)n3)CC2)C1.O=C(O)C(F)(F)F (configuration not stated) | -37.49
48 | O=C(C1CCOC1)N1CCC2(CCN(Cc3nccs3)C2)CC1 (configuration not stated) | -29.96
49 | O=C(O)C(F)(F)F.O=C(O)C(F)(F)F.O=C1COC2(CCN(Cc3cccnc3)CC2)CN1c1ccccc1 | -17.97
50 | O=C(O)C(F)(F)F.O=C(O)C(F)(F)F.O=C(O)C(F)(F)F.c1ccc(CN2CCC3(CC2)CCN(Cc2cccs2)C3)nc1 | 53.66
51 | CCc1nc(CCNC(=O)Nc2cccc(C(=O)NC)c2C)cs1 | -100.3
52 | O=C(CCN1CCCC1c1cccc2c1OCCO2)N1CCOCC1 (configuration not stated) | -28.31

Row | SMILES | Percent Effect [%]
53 | COCC1CC2(CCN(CC3CC3)CC2)CN1Cc1ccccn1.O=C(O)C(F)(F)F.O=C(O)C(F)(F)F (configuration not stated) | 39.61
54 | CNC(=O)c1cc2c(nc1NCC(C)C)CCN(c1ccncn1)CC2.O=C(O)C(F)(F)F | 13.05
55 | Cc1ccc(C(=O)N2CCN(c3ccnc4ccsc34)CC2)o1 | 5.694
56 | Cc1cccc(C(C)(C)CNC(=O)CN(C)S(=O)(=O)c2cccnc2)c1 | -59.91
57 | COc1ccccc1S(=O)(=O)Nc1cnc(O)cc1C | -22.04
58 | O=S(=O)(Cc1ccccc1F)NCCCN1CCCCC1 | 18.19
59 | Fc1ccc(CN2CCCCC2Cn2cncn2)c2ncccc12 (configuration not stated) | 64.52
60 | O=C(NCc1cccnc1N1CCc2ccccc2C1)c1cc(=O)[nH][nH]1 | -96.6
61 | Cc1cncc(C2CCCN(CC3CCC3)C2)n1 (configuration not stated) | -16.18
62 | COc1ccc(-c2cnc(NC(C)=O)[nH]2)cc1 | -138
63 | Clc1ccc(C2(CNC3=NCCN3)CCCCC2)cc1.I | 89.77
64 | Cn1cnc2c1CCN(Cc1ccc(Cl)c3cccnc13)C2 | -32.7
65 | Cc1ccc(C(C)(O)CNC(=O)CCn2ccnc2C(C)C)o1 (configuration not stated) | -68.59
66 | Cc1cccc2c1ccn2CC(=O)NC[C@@H]1CCCN2CCCC[C@H]12 | 70.06
67 | CCn1ccnc1CN(C)C1CCCN(CCc2ccccc2)C1 (configuration not stated) | 76.22
68 | Fc1ccc(CN2CCOC(Cn3cncn3)C2)c2ncccc12 (configuration not stated) | -95.84
69 | COc1ccc(OC)c(CN2CCN(Cc3cscn3)CC2)c1 | -31.14
70 | COc1ccc(C[C@H]2CN(Cc3ccoc3)CC[C@H]2OC)cc1.O=C(O)C(F)(F)F | 74.09
71 | Cc1ccc(F)cc1CC(=O)N1CC[C@@]2(O)CCNC[C@H]2C1 | -30.21
72 | C[C@@H]1CN(Cc2ccncc2)C[C@]1(C)O | -25.52
73 | O=C1NCCCCC1Sc1ccc(F)cc1F (configuration not stated) | -40.24
74 | Cc1cc(C)n(C2CN(CC(=O)NC3CCS(=O)(=O)C3)C2)n1 (configuration not stated) | -92.21
75 | COCCN1Cc2ccccc2C2(CCN(C(=O)c3ccno3)CC2)C1 | -21.64
76 | COc1ccc(C(=O)c2cnc(C(C)C)n2C)cc1 | -137.4
77 | CC(=O)N(c1ccc(C)cc1)c1nc(CN2CCCCC2C)cs1 (configuration not stated) | 61.62
78 | FC(F)(F)c1ccc2nc([C@H]3CCN(C4CCC4)C3)[nH]c2c1 | 5.22

Row | SMILES | Percent Effect [%]
79 | COCC(=O)N1CCC2(CCCN(Cc3cc(OC)ccc3F)C2)C1 (configuration not stated) | -77.74
80 | Cc1nc[nH]c1CN(C)CC1CCCN(CCc2ccc(Cl)cc2)C1 (configuration not stated) | 82.22
81 | O=C(CN1CCS(=O)(=O)CC1)NCc1ccccc1F | -87.27
82 | CNS(=O)(=O)c1cccc(CNC(=O)CCc2ccsc2)c1 | -45.32
83 | Cc1cccc(C(=O)NCC2CCS(=O)(=O)C2)n1 (configuration not stated) | -33.59
84 | Cc1nc(CN2CC[C@@H](OCC3CC3)[C@@H]2Cc2cccnc2)cs1.O=C(O)C(F)(F)F.O=C(O)C(F)(F)F | 6.851
85 | CCCN(C(=O)CN1CCn2c(nnc2C2CC2)C1)C1=CCCCC1 | -109.1
86 | CC1c2ncc(COCC3CC3)n2CCN1C(=O)c1ccnnc1 (configuration not stated) | 2.24
87 | Cn1ccnc1-c1cn(CCCc2nnc(N)s2)nn1 | -41.76
88 | Cn1cc(-c2nc(CN3CCN(CCO)CC3)cs2)cn1 | -64.62
89 | CN1CCN(Cc2ccccc2CNC(=O)c2ccc(Br)cc2F)CC1 | 47.71
90 | CS(=O)(=O)NC(=O)c1nnn(-c2cccc(F)c2)c1C1CC1 | -54.99
91 | Cl.Cl.O[C@@H]1C[C@@](CNCc2cccc(Cl)c2)(COc2cccnc2)C[C@@H]1O | 34.26
92 | Cn1cc(CN2CCC3(CCN(c4cnn(C)c4)C3=O)C2)cn1.O=C(O)C(F)(F)F (configuration not stated) | -38.46
93 | Cc1cc(C)c(CNCC(O)c2ccc(F)c(F)c2)c(C)c1.Cl (configuration not stated) | 92.75
94 | CN(C)[C@@H]1CCN(C(=O)c2ccccn2)[C@H]1Cc1ccncc1 | -71
95 | CN(C)CCNC(=O)C1Cc2nc(-c3ccsc3)sc2N1CC1CC1.O=C(O)C(F)(F)F (configuration not stated) | 9.733
96 | Cc1cccc(C(=O)Nc2cccc3c2CCCC3)n1 | -261.8
97 | Cc1noc(C)c1C(=O)NCc1cc[nH]n1 | -1.688
98 | CN1CCCN(C(=O)c2ccnn2-c2ccc3ccccn23)CC1.O=C(O)C(F)(F)F | 69.35
99 | Cc1nc2ccccc2nc1CN1CCCC1Cn1cccn1 (configuration not stated) | 67.78
100 | COCC1CC2(CCN(Cc3ccc(C)o3)CC2)CN1C(C)C.O=C(O)C(F)(F)F.O=C(O)C(F)(F)F (configuration not stated) | 34.42
101 | CSc1ccccc1C(=O)N1C[C@@H](N(C)C)[C@H](c2ccc(C)cc2)C1 | -25.73
102 | CC(C)C(=O)N1CCN(CC(O)c2cc(Cl)ccc2Cl)CC1 (configuration not stated) | -47.78

Source: ChEMBL document CHEMBL3988442, “University of Dundee, Small-Polar-MMV Screening Library” (2021)
